Records with an inconclusive call do not appear. Activity calls are given as the source filed them. The call rests on the fitted dose curve.
How the values were obtained:
[1] = molecular target: Acetylcholinesterase (Homo sapiens) (UniProt P22303); assay: Acetylcholinesterase (AChE) small molecule antagonists: colormetric cell-based qHTS assay (AID 1347395); further: nearly all actives have a fitted effect of over 30% in size
Method in brief: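 Colorimetric readout: DTNB quantifies thiocholine from acetylthiocholine hydrolysed by endogenous AChE of SH-SY5Y cells (2,000/well, plated overnight). Compound pretreatment 30 min, substrate incubation 90 min, both 37 C.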

[2] = molecular target: Acetylcholinesterase (Homo sapiens) (UniProt P22303); assay: Acetylcholinesterase (AChE) small molecule antagonists: enzyme-based qHTS assay (AID 1347397); conditions: Potency: AChE enzyme activity inhibition; outcome: AChE enzyme activity inhibition; further: nearly all actives have a fitted effect of over 55% in size
Method in brief: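 Tox21 library chemicals are tested in qHTS format against recombinant human AChE. The enzyme, dispensed at 50 mU/mL, sits with compound for 30 min at room temperature. A DTNB–acetylthiocholine cocktail follows, and colour is read after 10 min.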

[3] = molecular target: Acetylcholinesterase (Homo sapiens) (UniProt P22303); assay: Acetylcholinesterase (AChE) small molecule antagonists: fluorescence cell-based qHTS assay (AID 1347398); conditions: Potency: AChE activity; outcome: AChE activity; further: nearly all actives have a fitted effect of over 50% in size
Method in brief: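 Cellular AChE inhibition: SH-SY5Y cells treated with test chemical for 30 min at 37 C, then acetylthiocholine hydrolysis followed over 40 min at room temperature via thiocholine-reactive Thiolite Green fluorescence (490/520 nm).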

[4] = molecular target: Acetylcholinesterase (Homo sapiens) (UniProt P22303); assay: Acetylcholinesterase (AChE) small molecule antagonists: enzyme-based qHTS assay with human liver microsomes (AID 1347399); conditions: Potency: qHTS inhibition; outcome: qHTS inhibition; further: nearly all actives have a fitted effect of over 60% in size
Method in brief: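 Recombinant human AChE (50 mU/mL in the enzyme mix) and human liver microsomes (0.25 mg/mL final) were preincubated with compound and NADPH (0.25 mg/mL final) for 30 min at 37 C. Acetylthiocholine/DTNB was then added; thiocholine was read colorimetrically after 10 min at room temperature.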

Measured: Potency

Acetylcholinesterase (Homo sapiens), sequence (P22303 whole entry, looked up): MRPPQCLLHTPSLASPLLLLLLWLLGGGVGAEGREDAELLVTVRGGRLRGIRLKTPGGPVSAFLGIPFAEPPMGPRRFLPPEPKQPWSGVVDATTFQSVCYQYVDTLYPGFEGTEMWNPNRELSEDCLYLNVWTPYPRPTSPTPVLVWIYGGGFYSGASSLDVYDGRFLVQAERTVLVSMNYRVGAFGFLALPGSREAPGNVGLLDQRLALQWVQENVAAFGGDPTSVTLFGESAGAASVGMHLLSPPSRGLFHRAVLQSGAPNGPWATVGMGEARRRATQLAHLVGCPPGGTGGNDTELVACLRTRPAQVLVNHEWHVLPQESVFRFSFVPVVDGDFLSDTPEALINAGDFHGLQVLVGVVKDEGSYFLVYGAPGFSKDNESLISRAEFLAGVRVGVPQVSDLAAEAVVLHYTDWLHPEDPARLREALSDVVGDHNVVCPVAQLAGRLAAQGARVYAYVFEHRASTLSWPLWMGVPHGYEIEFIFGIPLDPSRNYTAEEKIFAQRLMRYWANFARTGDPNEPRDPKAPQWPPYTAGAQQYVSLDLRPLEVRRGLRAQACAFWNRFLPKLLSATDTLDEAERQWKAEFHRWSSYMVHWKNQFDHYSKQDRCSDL

CC(C)(CCl)c1ccccc1
inactive: all assays above

OC1(c2ccc(Cl)cc2)CCNCC1
inactive: all assays above

Nc1ncnc2c1ncn2Cc1c(F)cccc1Cl
inactive: all assays above

NC1CCN(c2nc3c(cc2F)c(=O)c(C(=O)O)cn3-c2ccc(F)cc2F)C1 (stereo not given)
inactive: all assays above

C[N+]1([O-])CCOCC1
inactive: all assays above

O=C(NCCO[N+](=O)[O-])c1cccnc1
inactive: all assays above

O=c1cc(CO)occ1O
inactive: all assays above

CCCCCCCCOCCCN
inactive: all assays above

COC(=O)c1ccc(OC)cc1
inactive: all assays above

Cc1nc(C)c(C)nc1C
inactive: all assays above

CC(C)=CCC/C(C)=C/CC/C(C)=C/CCC(=O)OC/C=C(\C)CCC=C(C)C
inactive: all assays above

CCCCC(CC)COCCO (stereo not given)
inactive: all assays above

CCCCc1ccc2nc(NC(=O)OC)[nH]c2c1
inactive: all assays above

Cc1cccc(C)c1NC(=O)C(C)N (stereo not given)
inactive: all assays above

CCN(CC)CC(=O)OCC(=O)[C@@]1(O)CC[C@H]2[C@@H]3CCC4=CC(=O)CC[C@]4(C)[C@H]3[C@@H](O)C[C@@]21C
inactive: all assays above
